# Experimental data published in PubChem BioAssay AID504332 (National Center for Advancing Translational Sciences (NCATS), 2011).
# The whole screen tested about 350,000 compounds, of which about 31,000 (8.9%) were called active. Roughly 15% stayed inconclusive and do not appear here. Calls come from the whole dose curve; as a rule, active = well fitted inhibition curve with a large enough effect; inconclusive = small, poorly fitted or top-dose-only effect; inactive = no such curve, though single readings can be large or run the other way. For the sample, actives were picked, then their nearest neighbours and some compounds at random.
# Target: Histone-lysine N-methyltransferase EHMT2 (Homo sapiens) (UniProt Q96KQ7)
# Sequence (Q96KQ7 913-1193 limits assumed): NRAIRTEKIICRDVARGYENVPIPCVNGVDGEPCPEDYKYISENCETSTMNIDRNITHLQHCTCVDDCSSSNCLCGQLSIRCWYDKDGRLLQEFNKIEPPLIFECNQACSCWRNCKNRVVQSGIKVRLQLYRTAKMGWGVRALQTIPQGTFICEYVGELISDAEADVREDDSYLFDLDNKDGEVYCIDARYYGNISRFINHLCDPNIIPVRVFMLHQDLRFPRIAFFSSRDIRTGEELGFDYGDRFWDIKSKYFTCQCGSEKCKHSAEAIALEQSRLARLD
# Assay: qHTS Assay for Inhibitors of Histone Lysine Methyltransferase G9a; note: nearly all actives have a fitted effect of over 75% in size
# Conditions: G9a H3K9 monomethylation, AlphaScreen, 2 h; series mostly up to 59 µM; activity, negative = inhibition: at the top concentration
# From the text: Methylated lysines, on the N-terminal tails of histone proteins serve as epigenetic markers to recruit factors that can then modify local chromatin structure to lead to functional consequences. G9a and other members of the SUV39 family of the SET domain-containing superfamily of histone lysine methyltransferases (HMT) have been identified to specifically methylate Lys9 of histone H3 (H3K9). G9a catalyzes the mono- and di-methylation of H3K9 in mammalian euchromatic regions, where the resulting H3K9me2 is indicative of transcriptional repression. […] The inhibition of G9a will result in transcriptional activation and work synergistically with DNA methyltransferase and histone deacetylase inhibitors, to kill cancer cells. This qHTS assay for identification of G9a inhibitors is a chemiluminescence based AlphaScreen (PerkinElmer). Methylation of biotinylated-histone peptide is measured through specific antibody-based detection, in conjunction with streptavidin-coated donor and anti-IgG antibody-coated acceptor beads. The method is particularly well suited for detection of inhibitors acting by the desired histone peptide competitive mechanism and is applicable to testing other HMTs. Although AlphaScreen has significant advantages with its utility in a variety of epigenetic target assays, the primary screening data provided in this deposition should be used with caution due to the prevalence of screening artifacts. An AlphaScreen counterscreen is highly recommended to be run against any putative actives to eliminate non specific artifacts. Alternatively, one can use other AlphaScreen assays in PubChem to filter out promiscuous hits. Quinn et al. A chemiluminescence-based method for identification of histone lysine methyltransferase inhibitors. Mol Biosyst 6(5): 782-8. 2010. PMID: 20567762 [2] Baell,Holloway. New substructure filters for removal of pan assay interference compounds (PAINS) from screening libraries and for their exclusion in bioassays. J Med Chem. 53(7):2719-40. 2010. PMID: 20131845 NIH Molecular Libraries Probe Production Network [MLPCN] NIH Chemical Genomics Center [NCGC] Structural Genomics Consortium (SGC) NIH Grant: 5U54 MH084681-02
# To each well of a 1,536w plate, 2ul of HMT enzyme (final 20nM) were added, using a nanoliter dispenser. The G9a- and GLP-inhibitor BIX-01294 (CID: 25150857) are used as an intraplate control, with a 16-point titration in duplicate. A Kalypsys pin-tool transferred 23nl of library compound solution in DMSO to each well. Following a 15 min incubation of enzyme with compounds at room temperature, 1ul mixture of b-H3K9 peptide substrate (final 500nM) and SAM cofactor (final 20uM) were added. Reactions were allowed to proceed at room temperature for 2 hours. Methylated b-H3K9 peptide product was detected with 0.5 ug/mL rabbit polyclonal anti-monomethyl histone H3K9 antibody (Abcam Inc., Cambridge, MA) and 20 ug/mL each streptavidin-coated donor and anti-rabbit IgG acceptor AlphaScreen beads. Antibody and beads were added in a 1ul dispense, for a final volume of 4ul, and plates were incubated, protected from the light, for 10 min at room temperature. Microplates were then read on an EnVision multilabel plate reader using the 1,536 plate HTS AlphaScreen aperture (excitation time 80 ms, measurement time 240 ms).
# % is set by controls: 0 for no effect and ±100 for the full control effect; potency is the fitted concentration of half-maximal effect.
SMILES,"activity, negative = inhibition",Potency
N#C/C(=C\N1CCOCC1)S(=O)(=O)c1ccc(Cl)cc1,20.1% (inactive),–
O=c1[nH]c2ccc(S(=O)(=O)N3CCCC3)cc2[nH]1,2.56% [at 102 µM] (inactive),–
COCCNC(=S)N/N=C/c1c(C)[nH]c2ccccc12,-8.34% (inactive),–
CCC1(c2ccccc2)NC(=O)N(CC(=O)Nc2ccccc2C(=O)NC2CCCC2)C1=O (stereo unspecified),20.5% [at 0.501 µM] (inactive),–
C=CCc1cccc(/C=N/NC(=O)COc2ccc(-n3cnnn3)cc2)c1O,-11.3% [at 102 µM] (inactive),–
CCc1ccc(N(C(=O)c2csnn2)C(C(=O)NC2CCCCC2)c2cccnc2)cc1 (stereo unspecified),-4.95% [at 102 µM] (inactive),–
O=C(NCc1cccnc1)C(=O)NCC(c1cccnc1)N1CCN(c2ccccc2)CC1 (stereo unspecified),4.02% (inactive),–
Cc1ccc(C(=O)c2c(NC(=O)c3ccncc3)sc3c2CCCC3)cc1,–,15.8 µM (active)
O=C(c1ccc2c(c1)N(Cc1ccccc1)C(=O)c1ccccc1S2(=O)=O)N1CCCC1,-26.6% (inactive),–
Nc1ccccc1Sc1ccc(C(F)(F)F)cc1[N+](=O)[O-],–,39.8 µM (active)
Cc1cccc(-c2nc(Nc3ccc(O)cc3)c3ccccc3n2)c1,9.03% [at 12.7 µM] (inactive),–
CCCn1c(C)cc(/C=C(\C#N)C(=O)OCC(=O)N(C)c2c(N)n(Cc3ccccc3)c(=O)[nH]c2=O)c1C,-50.7% [at 102 µM] (inactive),–
Cc1n[nH]c(=O)c2c(NC(=O)CSc3cc(Cl)ccc3Cl)oc(C)c12,18.3% [at 2.33 µM] (inactive),–
CN(C)S(=O)(=O)c1ccc(N2CCCC2)c(C(=O)Nc2ccc(Br)cc2F)c1,26.4% [at 2.33 µM] (inactive),–
Cc1ccc(C)c(N2CCN(C(=O)C3CCC(CNS(=O)(=O)c4cccs4)CC3)CC2)c1 (stereo unspecified),-7.4% (inactive),–
COC(=O)c1ccc(C)c(NC(=O)C2CC(=O)N(C3CCCC(C)C3C)C2)c1 (stereo unspecified),-4.66% (inactive),–
CCOC(=O)c1ccc(NC(=O)C2CC(=O)NC(=Nc3ccc(C)c(C)c3)S2)cc1 (stereo unspecified),-67.7% (inactive),–
CCn1c(=O)cc(OCC(=O)Nc2cc(Cl)c(OC)cc2OC)c2ccccc21,-14.6% (inactive),–
O=C(O)C1CCCN1S(=O)(=O)c1ccc2c(c1)CCC2 (stereo unspecified),–,56.2 µM (active)
O=C(Nc1nnc(SCc2c(Cl)cccc2Cl)s1)C1CCCO1 (stereo unspecified),47.8% [at 12.7 µM] (inactive),–
CCN(CC(=O)Nc1ccc(OC)cc1)C(=O)c1ccc(Cl)c(S(=O)(=O)N2CCCC2)c1,11.9% (inactive),–
Cc1ccc(-c2noc(-c3nnn(-c4cccc(C(F)(F)F)c4)c3N)n2)cc1,-6.96% (inactive),–
COCCCNC(=O)/C(C#N)=C/c1c(N2CCCCCC2)nc2ccccn2c1=O,7.66% [at 2.33 µM] (inactive),–

SMILES,"activity, negative = inhibition",Potency
COc1cccc(C2/C(=C(/O)c3ccc(F)cc3)C(=O)C(=O)N2CCN(C)C)c1 (stereo unspecified),-0.491% (inactive),–
NCCCC[C@@H]1NC(=O)[C@H](CCC(=O)O)NC(=O)c2cc([N+](=O)[O-])cc(I)c2NCC[C@@H](C(N)=O)NC1=O,–,14.1 µM (active)
COc1cc(Cl)ccc1Nc1ncc(C(=O)N2CCN(c3ccccc3OC)CC2)c2ccccc12,15.8% (inactive),–
COc1ccc(C2C3=C(CCCC3=O)N(CC(=O)O)C3=C2C(=O)CCC3)cc1,-19% [at 102 µM] (inactive),–
COc1ccc(-c2onc(C)c2C)cc1S(=O)(=O)NCC1CCN(Cc2cccc(F)c2)CC1,1.76% (inactive),–
CCOc1ccc(NC(=O)c2c(NC(=O)Cc3ccccc3)sc3c2CCCCC3)cc1,–,1.12 µM (active)
CCC(=O)Nc1ccc(S(=O)(=O)Nc2c(NC)c3ccccc3oc2=O)cc1,2.23% (inactive),–
O=[N+]([O-])c1cccc(/C=N/Nc2ncc(Br)cn2)c1,18% [at 0.501 µM] (inactive),–
O=C(Nc1ccc2c(c1)OCCO2)c1ccc(Cl)c(S(=O)(=O)N2CCCCC2)c1,-22.9% [at 12.7 µM] (inactive),–
CCCCSCCCNC(=O)C1CCC(CNS(=O)(=O)c2ccc(NC(C)=O)cc2)CC1 (stereo unspecified),16.1% [at 102 µM] (inactive),–
Cc1ccccc1N1CCN(C2CCCN(C(=O)c3cn4c(C)cccc4n3)C2)CC1 (stereo unspecified),9.34% [at 0.501 µM] (inactive),–
COc1ccc(C(=O)Nc2nncs2)c(OC)c1,–,39.8 µM (active)
CCOc1ccc(N(C(=O)c2snc(C(N)=O)c2N)C(C(=O)NCC2CCCO2)c2c[nH]c3ccccc23)cc1 (stereo unspecified),–,39.8 µM (active)
Cc1nn(CC(=O)N/N=C/c2ccc(F)cc2)c(C)c1[N+](=O)[O-],-0.915% [at 102 µM] (inactive),–
O=S(=O)(NCC1OCCc2ccccc21)c1ccccc1 (stereo unspecified),-24.8% [at 2.33 µM] (inactive),–
O=C(CN1C(=O)COc2ccc(Cl)cc21)N1CCOCC1,78.5% [at 102 µM] (inactive),–
Cc1c(C(=O)N2CCOCC2)[nH]c2ccc(OCc3ccccc3)cc12,-37.5% [at 12.7 µM] (inactive),–
CC(=O)Nc1ccc(S(=O)(=O)N2CCN(c3ccc([N+](=O)[O-])c(NCCN4CCOCC4)c3)CC2)cc1,–,70.8 µM (active)
Cc1ccc(SCC(=O)Nc2ccc3oc(-c4ccccc4F)nc3c2)cc1,6.8% (inactive),–
COc1ccc(Br)cc1CNC(=O)c1cc(=O)[nH]c2ccc(S(=O)(=O)N3CCCC3)cc12,-3.57% (inactive),–
CN1CCN(c2nc3c(c(=O)[nH]c(=O)n3C)n2Cc2cccc3ccccc23)CC1,–,25.1 µM (active)
COc1ccccc1N1N=C(c2cccs2)CC1c1ccccc1 (stereo unspecified),16.2% [at 102 µM] (inactive),–
C=CCOC(=O)C1=C(C)OC(N)=C(C#N)C1c1ccc(F)cc1 (stereo unspecified),14.3% [at 2.33 µM] (inactive),–

SMILES,"activity, negative = inhibition",Potency
C/C(=N\NC(=S)NCc1ccccc1)c1ccc(Cl)cc1,9.66% (inactive),–
COc1ccc(N2CCN(C(=O)CCc3nc(-c4ccc(C)cc4)no3)CC2)cc1,–,31.6 µM (active)
CCN(CC)CCCNC(=O)c1ccc2c(=O)n(Cc3ccc4c(c3)OCO4)c(=S)[nH]c2c1,–,31.6 µM (active)
O=C(O)c1ccc(Cn2c(SCc3ccc(F)cc3)nc3ccncc32)cc1,-49.2% (inactive),–
COc1ccc(/C=C/C(=O)N2CCCC2)cc1OC,47.4% [at 102 µM] (inactive),–
CC(C)CCN1CCN=C1N(C)C,11% [at 2.33 µM] (inactive),–
Cc1ccc(O)c(NC(=O)c2cc(-c3ccc(F)cc3)no2)c1,–,8.91 µM (active)
O=C(Nc1sc2c(c1-c1nc3ccccc3[nH]1)CCCC2)C1CC1,–,50.1 µM (active)
Cc1sc2nc(CSCC(=O)NC3CCCCC3)[nH]c(=O)c2c1C,-8.21% [at 0.501 µM] (inactive),–
COc1ccc(CNC(=O)CSc2n[nH]c(-c3ccc(F)cc3)n2)cc1,0.544% (inactive),–
Cc1ccc(-c2nc(Cn3c(=O)cc(-c4ccccc4)c4c(C)nn(C)c43)c(C)o2)cc1,9.13% (inactive),–
N#Cc1c(-c2ccccc2)cc(-c2ccccc2)nc1SCC(=O)O,–,11.2 µM (active)
CC(=O)N1CCCc2cc(S(=O)(=O)Nc3ccc(Cl)cc3F)ccc21,3.87% (inactive),–
O=[N+]([O-])c1cccc(S(=O)(=O)N2CCCCCC2)c1,-27.8% (inactive),–
CSCC[C@H](NC(=O)N1CCn2c1nc1ccccc12)C(=O)NCc1ccc2c(c1)OCO2,-13.1% [at 102 µM] (inactive),–
C/C(Cn1nnc2ccccc21)=N\OC(=O)c1cc(F)c(F)cc1Cl,4.86% [at 102 µM] (inactive),–
Cc1cccc(-n2c(N)c(C(=O)N3CCN(C)CC3)sc2=S)c1,–,8.91 µM (active)
CCOc1ccc(CN2CCN(Cc3ccc4cc(F)ccc4n3)CC2CCO)cc1 (stereo unspecified),1.12% [at 102 µM] (inactive),–
Cc1ccc(C)c(Cn2c(C)c(CNCc3ccc(F)cc3)c(C(=O)O)c2C)c1,-2.85% (inactive),–
Cc1c(C)n2c(SCC(=O)N3CCCC3)nnc2[nH]c1=O,6.3% (inactive),–
Cc1ccc(NC(=O)COC(=O)CNC(=O)c2ccc(Cl)cc2Cl)cc1S(=O)(=O)N1CCOCC1,–,50.1 µM (active)
COc1cccc(-c2nnc(SCC(=O)N3CCC(C)CC3)o2)c1,1.74% (inactive),–
COc1ccc(-c2nn(-c3ccccc3)cc2C(=O)Nc2nc(CC(C)=O)ns2)cc1,-1.95% (inactive),–

SMILES,"activity, negative = inhibition",Potency
CCCCOc1ccc(CSC(=N)N)cc1[N+](=O)[O-],7.15% [at 12.7 µM] (inactive),–
Cc1cccc(NC(=O)c2sc(-c3ccccc3)nc2-c2ccc([N+](=O)[O-])cc2)c1,-11.3% (inactive),–
Fc1cccc(-n2ncc3c2ncn2nc(-c4ccccc4Cl)nc32)c1,5.95% (inactive),–
Cc1ccc2nc(SCC(=O)NC3CCCC3)[nH]c2c1,12.5% [at 102 µM] (inactive),–
COc1ccccc1CNC(=O)CCCN1C(=O)NC2(CCCC2)C1=O,-40.6% [at 102 µM] (inactive),–
Cc1ccc(/C=C/C(=O)OCC(=O)Nc2cccnc2Cl)cc1,5.18% [at 12.7 µM] (inactive),–
Cc1ccc(-n2c(SCC(=O)N/N=C/C=C/c3ccccc3[N+](=O)[O-])nc3ccccc3c2=O)cc1,-9.25% (inactive),–
CC[n+]1c(C)n(-c2ccccc2)c2ccc(NC(C)=O)cc21,–,14.1 µM (active)
CCCn1c2ccccc2c2cnn(CC(=O)N3CCCC(C(=O)OCC)C3)c(=O)c21 (stereo unspecified),-2.52% (inactive),–
O=C(Nc1ccccc1Br)c1cc(CN2CCCC2)on1,-5.99% (inactive),–
O=C(COC(=O)Cc1ccc(F)cc1)Nc1cc(S(=O)(=O)N2CCOCC2)ccc1N1CCCC1,-1.2% (inactive),–
C#CC(C)(CC)NC(=O)Cn1nnc(-c2ccc(OCc3c(F)cccc3Cl)cc2)n1 (stereo unspecified),-5.54% (inactive),–
CSc1ccc(CCNC(=O)c2cnn(-c3ccccc3)c2-n2cccc2)cc1,3.56% (inactive),–
COc1ccc(NC(=O)C(=O)NCc2ccco2)cc1,13% (inactive),–
COc1ccccc1/C=C/c1nc(C#N)c(NC(C)c2ccccc2)o1 (stereo unspecified),-49.3% (inactive),–
COc1ccc(S(=O)(=O)n2cnc3ccccc32)c(C)c1,9.88% [at 102 µM] (inactive),–
COc1cc(-c2cc3n(C)c(C)c(CCC(=O)Nc4ccc(F)cc4)c(=O)n3n2)cc(OC)c1OC,-1.47% (inactive),–
O=[N+]([O-])c1cc(C(F)(F)F)ccc1NCCc1ccncc1,21.9% [at 102 µM] (inactive),–
COc1ccc(S(=O)(=O)NCCCCOc2ccc(Cl)cc2)cc1,21.3% [at 2.33 µM] (inactive),–
COc1ccc(S(=O)(=O)N2CCCCCC2)cc1C(=O)N(C)Cc1cccc(OC)c1OC,-29.7% [at 102 µM] (inactive),–
CCOCCCNC(=S)Nc1ccc2nc(N3CCN(CC)CC3)cc(C)c2c1,–,31.6 µM (active)
Nc1nc(SCC(=O)NN(c2ccccc2)c2ccccc2)n[nH]1,8.39% (inactive),–
